High-throughput results from PubChem BioAssay.
In the library only some 4.1% were active in any assay of this set; here they are far more common.
TRPM1 prom inh – inhibitors of MITF-dependent TRPM1 promoter reporter, primary screen, cell-based, SK-MEL-5, single point, luciferase. SK-MEL-5 TRPM1 promoter luciferase, 24 h. hit rate 0.83% among 330,000. inhibition, % at 12.5 µM;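 active = mean inhibition across replicates of 60% or more, whatever share of single replicates reaches that level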
Shn3 3UTR inh – reduction of Shn3 3'UTR firefly luciferase signal, primary screen, Schnurri-3 inhibitor project, cell-based, Clone20 osteoblasts, set 2; hit rate 0.52% among 360,000; inhibition, % at 12.5 µM; AID 588674, 2011; Clone20 osteoblast Shn3 3'UTR firefly luciferase, 24 h;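 active = mean inhibition of at least 75% with every replicate also reaching 75%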;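 also: 0% = median of neutral control wells and 100% = pilot-screen positive control compound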
Peg3 prom inh – Peg3 promoter-driven luciferase inhibitors, primary screen, cell-based, HeLa, luciferase luminescence. inhibition, % at 20 µM. HeLa PEG-Prom luciferase reporter, overnight. hit rate 1.7% among 360,000;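 active = inhibition of at least 50% at 20 µM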
TWEAK Fn14 block – inhibitors of TWEAK-Fn14 signaling, primary screen, luciferase reporter cells, uHTS | TWEAK-stimulated Fn14 reporter cells, luciferase luminescence, 8 h | inhibition, % at 10 µM | hit rate 2% among 360,000 | AID 1159606, 2016; in the data active = inhibition above about 50%
EBV LMP1 NFkB – EBV LMP1-driven NF-kappaB luciferase reporter inhibitors, primary screen, cell-based, luminescence, single point; LMP1-induced NF-kappaB luciferase reporter cells; hit rate 0.69% among 350,000; inhibition, % at 12.5 µM; in the data active = inhibition above about 41%;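 also: 0% = neutral control wells and 100% = reference inhibitor control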
TROY NFkB inh – inhibitors of TROY-driven NF-kB signaling, primary screen, Q293 LMP1-TROYcd cells, NF-kB luciferase, uHTS | Q293 LMP1-TROYcd NF-kB luciferase reporter, 4 h | hit rate 0.98% among 360,000 | inhibition, % at 10 µM | AID 1347056, 2019;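 active = compounds whose plate-normalised and pattern-corrected inhibition of the luciferase reporter signal at the single screening dose is 50% or more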
Active calls of the source: *; . = not tested or not shown.

SMILES	TRPM1 prom inh	Shn3 3UTR inh	Peg3 prom inh	TWEAK Fn14 block	EBV LMP1 NFkB	TROY NFkB inh
NC(=O)c1ccc(NC(=O)CSc2nnc(-c3ccc4c(c3)OCO4)o2)cc1	-15	10	-72	-4	-5	6
O=C(c1ccco1)N(Cc1cccc(Br)c1)C1CCS(=O)(=O)C1 (stereo unspecified)	1	-9	-11	6	3	7
C/C(=N\Nc1nc2ccccc2s1)c1ccc2c(c1)OCO2	-26	-74	-272	-20	-44	12
CCSc1nc2ccccc2n1CC(=O)O	8	-15	-4	-7	0	-5
CCOc1ccc2nc(SCC#N)c(C#N)cc2c1	0	19	-213	-19	-32	-55
O=C(O)c1ccc(Sc2nnc3ccccn23)c([N+](=O)[O-])c1	4	6	4	0	-7	0
Cc1ccc(C(=O)CSc2nccn2-c2ccccc2)cc1	-29	-8	-141	4	-7	51*
CCc1cc2c(=O)oc(-c3ccc(F)cc3)nc2s1	1	6	-36	54*	-2	9
CCc1ccc(OCC(=O)NC(NC(=S)Nc2ccccc2C)C(Cl)(Cl)Cl)cc1 (stereo unspecified)	15	60	61*	44	8	51*
C=CCN1C(=O)N(CC=C)c2cccc3cccc1c23	-10	4	18	14	0	66*
CCOc1cc(C2NN=C(c3ccc(C)cc3)S2)ccc1O (stereo unspecified)	-61	-83	-305	-39	-15	-65
CC(C)Oc1ccc(C(=O)Nc2nc3ccccc3[nH]2)cc1	80*	47	37	98*	70*	82*
Oc1ccc(Nc2ncnc3scc(-c4ccccc4)c23)cc1	13	-14	15	63*	12	33
Cc1ccc(CNC(=S)Nc2ccc3c(c2)c(=O)n(C)n3Cc2cccc(C(F)(F)F)c2)cc1	.	9	-17	57*	.	61*
Cc1ccc(S(=O)(=O)Nc2nc(-c3ccccc3)cs2)cc1	-12	-11	17	5	-4	8
CN(C)c1ccc2c(=O)c3ccccc3oc2n1	.	-41	-120	55*	.	-27
COc1cnn(-c2ccc(Br)cc2)c(=O)c1SCc1ccccc1	-27	-15	-101	-15	-18	-55
O=C(Nc1ccccc1[N+](=O)[O-])c1cncc(Br)c1	-5	-25	-54	104*	5	8
O=C1CNC(=S)N1Cc1cccc(Cl)c1	9	12	11	14	7	4
Cc1ccccc1NC1=NC(=S)N(c2ccccc2)C12CCCCC2	14	-6	36	10	-1	62*
Cc1nn(-c2ccccc2)c(Cl)c1C(=O)NCCCCNC(=O)c1c(C)nn(-c2ccccc2)c1Cl	6	-32	-5	7	61*	10
CC(=O)c1ccc(Nc2nc(C(N)Cc3ccc(C(F)(F)F)cc3)cs2)cc1 (stereo unspecified)	.	10	45	-1	.	17
Cc1nonc1OCCCNc1ccc([N+](=O)[O-])cc1Cl	-59	-16	-127	-39	-27	-24
CCN(CC)C(=O)CSc1n[nH]c(=S)n1N	-11	-2	-5	84*	-5	7
C[C@]12CCC(O)CC1CCC1C2CC[C@]2(C)C(c3cc(C(F)(F)F)n[nH]3)CCC12 (stereo partly specified)	9	10	101*	-36	13	61*
SMILES	TRPM1 prom inh	Shn3 3UTR inh	Peg3 prom inh	TWEAK Fn14 block	EBV LMP1 NFkB	TROY NFkB inh
CCSc1nc(-c2ccccc2)c(C#N)c(=O)[nH]1	4	19	18	7	3	4
CC(Cc1ccco1)NC(=O)c1cccc(S(=O)(=O)N(C)C)c1 (stereo unspecified)	-64	-69	-164	-5	-11	-33
CCOc1ccccc1N1CCN(C(=O)c2cc(S(=O)(=O)N3CCCCC3)ccc2C)CC1	5	14	30	8	-6	6
Cc1ccc(Nc2nc(-c3cccs3)cs2)nc1	18	1	-53	75*	35	71*
O=c1c(Cl)c2oc3ccccc3nc-2c2ccccc12	63*	8	-15	-37	-13	-22
Cc1cccc(OC2CCN(Cc3c(C(=O)N4CCCC4)nc4ccccn34)CC2)c1	3	3	9	-6	-1	2
CN(C(=O)CN1C(=O)c2ccccc2S1(=O)=O)C1CCCCC1	-1	12	-34	70*	6	75*
Cc1cc(C(=O)NNc2ccc(F)cc2F)no1	-5	4	-3	11	-14	5
NCCCn1c(C(=O)c2cc(Cl)c(N)c(Cl)c2)c2ccc([N+](=O)[O-])cc2[n+]1[O-]	54	6	57*	-37	32	-32
Cn1c(=O)c2cc(NC(=O)NCCc3ccccc3)ccc2n1Cc1cccc(C(F)(F)F)c1	.	30	-47	-1	.	1
O=C(C1CCC(CNS(=O)(=O)c2cccs2)CC1)N1CCN(c2ccc(Cl)cc2)CC1 (stereo unspecified)	69*	88*	8	50	33	48
NC(c1ccccc1)c1csc(NC(=O)Nc2cccc(Cl)c2)n1 (stereo unspecified)	.	0	108*	24	.	15
CC(C)CC(=O)NC1(C(F)(F)F)C(=O)N(CC(C)C)C2=C1C(=O)CC(C)(C)C2 (stereo unspecified)	-1	5	7	-2	-1	16
COc1ccc(/C=C2\SC(=S)N(CCC(=O)NCCc3ccc(O)cc3)C2=O)cc1	6	-8	102*	2	0	-21
O=S(=O)(c1ccccc1)N1CCN(c2ncnc3sc(-c4ccccc4)cc23)CC1	4	80	1	81*	23	37
O=C(Nc1cc(S(=O)(=O)N2CCCCC2)ccc1O)c1ccccc1NS(=O)(=O)c1ccc(F)cc1	5	17	19	15	-8	43
CC(C)COc1cccc(-c2cc(C(=O)Nc3ccon3)c3ccccc3n2)c1	-2	0	11	23	-6	7
COc1ccc(S(=O)(=O)N2CCOCC2)cc1NC(=O)COC(=O)CC1CC2CCC1C2 (stereo unspecified)	13	87*	-2	18	-9	-10
CCCCOc1ccc(C(=O)C(CN2CCOCC2)c2ccccc2)cc1 (stereo unspecified)	33	-13	97*	31	-96	3
O=C(N/C=C\n1cnc2cc(C(F)(F)F)ccc21)c1ccc([N+](=O)[O-])cc1	8	14	35	-7	4	-4
